Source: PubChem BioAssay (NCI)
The panel holds about 79,000 compounds, 15% with a hit somewhere; the sample as a whole holds those more often. Activity calls are given as the source filed them. Rule as the data show it: active = growth inhibition above about 70%; inactive = the rest.

Experiments:
[1] = NCI Yeast Anticancer Drug Screen. Data for the rad52 strain (AID 147);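 also: 0% = growth of vehicle-treated control cultures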; settings: S. cerevisiae rad52 mutant growth inhibition, active compounds read high
Procedure, shortened: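 DNA repair-defective yeast; compound exposure; growth scored against vehicle controls.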

[2] = NCI Yeast Anticancer Drug Screen. Data for the wt1 strain (AID 149);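 also: 0% = growth of vehicle-treated wt1 cultures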; settings: S. cerevisiae wt1 strain (SPY 50644) growth inhibition, active compounds read high
Procedure, shortened: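 Measured: growth of wt1 yeast under compound versus vehicle treatment, reported as inhibition.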

[3] = NCI Yeast Anticancer Drug Screen. Data for the rad50EPP+ strain (AID 151);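 also: 0% = growth of vehicle-treated control cultures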; settings: S. cerevisiae rad50 mutant strain, active compounds read high
Procedure, shortened: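 rad50EPP+ yeast treated with test compounds. Readout: growth vs vehicle control.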

[4] = NCI Yeast Anticancer Drug Screen. Data for the mgt1 strain (AID 153); settings: S. cerevisiae mgt1 mutant growth inhibition, active compounds read high
Procedure, shortened: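 Growth inhibition relative to vehicle controls was scored for the mgt1 yeast strain after compound exposure.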

[5] = NCI Yeast Anticancer Drug Screen. Data for the rad50 strain (AID 155);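 also: 0% = growth of vehicle-only cultures of the same strain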; settings: S. cerevisiae rad50 strain growth inhibition, active compounds read high
Procedure, shortened: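 Growth of the mutant yeast was measured after compound exposure and referenced to vehicle-treated cultures.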

[6] = NCI Yeast Anticancer Drug Screen. Data for the mec2-1 strain (AID 157); settings: S. cerevisiae mec2-1 strain, active compounds read high
Procedure, shortened: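 Growth inhibition is read against vehicle-treated controls after compound exposure of the mec2-1 yeast strain, which is defective in DNA damage repair or cell cycle control.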

[7] = NCI Yeast Anticancer Drug Screen. Data for the rad14 strain (AID 159);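 also: 0% = growth of vehicle-treated control cultures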; settings: S. cerevisiae rad14 strain growth inhibition, active compounds read high
Procedure, shortened: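 Here, inhibition of yeast growth was measured after compound exposure, using a strain with a genetic defect in DNA damage repair and vehicle-treated cultures as the reference.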

[8] = NCI Yeast Anticancer Drug Screen. Data for the sgs1 mgt1 strain (AID 161);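 also: 0% = growth of cultures given vehicle only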; settings: S. cerevisiae sgs1 mgt1 strain, active compounds read high
Procedure, shortened: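 Yeast cells carrying a defined DNA-repair defect were exposed to test compounds. Growth inhibition was measured relative to vehicle-treated controls.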

[9] = NCI Yeast Anticancer Drug Screen. Data for the cln2 rad14 strain (AID 165);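 also: 0% = growth equal to vehicle treated cultures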; settings: S. cerevisiae cln2 rad14 strain, active compounds read high
Procedure, shortened: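 Growth inhibition, relative to vehicle-treated controls, is the read-out. The test organism is a yeast strain with defined genetic alterations, cln2 rad14.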

[10] = NCI Yeast Anticancer Drug Screen. Data for the bub3 strain (AID 167); settings: S. cerevisiae bub3 mutant strain, active compounds read high
Procedure, shortened: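 Whole-cell yeast assay. The mutant strain was incubated with compounds, and growth inhibition was determined by comparison with vehicle-treated cells.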

[11] = NCI Yeast Anticancer Drug Screen. Data for the wt2 strain (AID 169);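 also: 0% = growth of vehicle-treated yeast cultures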; settings: S. cerevisiae wt2 strain growth inhibition, active compounds read high
Procedure, shortened: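 Compound exposure of yeast; growth compared with vehicle controls; inhibition reported.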

[12] = NCI Yeast Anticancer Drug Screen. Data for the mlh1 strain (AID 171);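 also: 0% = growth of vehicle-treated control cultures of the same strain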; settings: S. cerevisiae mlh1 strain growth inhibition, active compounds read high
Procedure, shortened: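 Compounds are applied to a genetically altered yeast strain, and its growth is compared with that of vehicle-treated cultures to give percent inhibition.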

[13] = NCI Yeast Anticancer Drug Screen. Data for the sgs1 strain (AID 173);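 also: 0% = growth of vehicle-only control cultures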; settings: S. cerevisiae sgs1 mutant, active compounds read high
Procedure, shortened: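 Compounds applied to genetically altered yeast; growth compared with vehicle-treated cultures to give % inhibition.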

[14] = NCI Yeast Anticancer Drug Screen. Data for the mlh1 rad18 strain (AID 175); settings: S. cerevisiae mlh1 rad18 strain growth inhibition, active compounds read high
Procedure, shortened: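 Cells of a genetically altered yeast strain, deficient in DNA damage repair, were treated with compound. Their growth was then compared with that of vehicle-treated cultures to give inhibition.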

[15] = NCI Yeast Anticancer Drug Screen. Data for the rad18 strain (AID 177); settings: S. cerevisiae rad18 mutant growth inhibition, active compounds read high
Procedure, shortened: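 Compounds are applied to a repair-deficient yeast strain, and growth is compared with that of vehicle-treated cultures to give percent inhibition.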

[16] = at 5.0 µM (retest, dose inferred, filed as 0.5)
[17] = at 50.0 µM (retest, dose inferred, filed as 5.0)

Measured: growth inhibition

CNCC(C)CNC
active: [5]; at 50.0 µM 73.8% | [14]; [17] 84% | [14]; at 50.0 µM 71.8%
inactive: [1]; at 1.2 µM -40% | [1]; at 3.7 µM -51% | [1]; at 11.0 µM -46% | [1]; at 33.0 µM -50% | [1]; at 100.0 µM -52% | [2]; at 1.2 µM -25% | [2]; at 3.7 µM -14% | [2]; at 11.0 µM -5% | [2]; at 33.0 µM -8% | [2]; at 100.0 µM -21% | [3]; at 1.2 µM -14% | [3]; at 3.7 µM -29% | [3]; at 11.0 µM -23% | [3]; at 33.0 µM -2% | [3]; at 100.0 µM -19% | [4]; at 1.2 µM 9% | [4]; at 3.7 µM 17% | [4]; at 11.0 µM 25% | [4]; at 33.0 µM 4% | [4]; at 100.0 µM 5% | [5]; at 1.2 µM 4% | [5]; at 3.7 µM -14% | [5]; [16] -6% | [5]; at 11.0 µM -28% | [5]; at 33.0 µM -27% | [5]; [17] 22% | [5]; at 100.0 µM -23% | [6]; at 1.2 µM -12% | [6]; at 3.7 µM -15% | [6]; [16] 10% | [6]; at 11.0 µM -19% | [6]; at 33.0 µM -27% | [6]; [17] 39% | [6]; at 50.0 µM 42.5% | [6]; at 100.0 µM -26% | [7]; at 1.2 µM -18% | [7]; at 3.7 µM -15% | [7]; at 11.0 µM -13% | [7]; at 33.0 µM -12% | [7]; at 100.0 µM -18% | [8]; [16] 2% | [8]; [17] 25% | [8]; at 50.0 µM 23.3% | [9]; [16] 20% | [9]; [17] 63% | [9]; at 50.0 µM 66.2% | [10]; at 1.2 µM -11% | [10]; at 3.7 µM 1% | [10]; [16] -9% | [10]; at 11.0 µM -8% | [10]; at 33.0 µM -33% | [10]; [17] 69% | [10]; at 50.0 µM -2.65% | [10]; at 100.0 µM -50% | [11]; at 1.2 µM -30% | [11]; at 3.7 µM -30% | [11]; at 11.0 µM -28% | [11]; at 33.0 µM -37% | [11]; at 100.0 µM -41% | [12]; at 1.2 µM 12% | [12]; at 3.7 µM 8% | [12]; at 11.0 µM 5% | [12]; at 33.0 µM 6% | [12]; at 100.0 µM -30% | [13]; at 1.2 µM -28% | [13]; at 3.7 µM -6% | [13]; at 11.0 µM -22% | [13]; at 33.0 µM -23% | [13]; at 100.0 µM -22% | [14]; [16] -6% | [15]; at 1.2 µM -16% | [15]; at 3.7 µM -25% | [15]; at 11.0 µM -21% | [15]; at 33.0 µM -21% | [15]; at 100.0 µM -31%

CC1(c2ccccc2)O[C@@H]2C[C@H]3[C@@H]4CCC5=CC(=O)C=C[C@]5(C)[C@@]4(F)[C@@H](O)C[C@]3(C)[C@]2(C(=O)CO)O1 (stereo partly specified)
inactive: [1]; at 1.2 µM -3% | [1]; at 3.7 µM -2% | [1]; at 11.0 µM 6% | [1]; at 33.0 µM 62% | [2]; at 1.2 µM 0% | [2]; at 3.7 µM 6% | [2]; at 11.0 µM 3% | [2]; at 33.0 µM 24% | [3]; at 1.2 µM 3% | [3]; at 3.7 µM 3% | [3]; at 11.0 µM 7% | [3]; at 33.0 µM 11% | [3]; at 100.0 µM 23% | [4]; at 1.2 µM -2% | [4]; at 3.7 µM -5% | [4]; at 11.0 µM -5% | [4]; at 33.0 µM 53% | [5]; at 1.2 µM -2% | [5]; at 3.7 µM 0% | [5]; [16] 15% | [5]; at 11.0 µM 6% | [5]; at 33.0 µM 51% | [5]; [17] 35% | [6]; at 1.2 µM 3% | [6]; at 3.7 µM 5% | [6]; [16] 1% | [6]; at 11.0 µM 10% | [6]; at 33.0 µM 41% | [6]; [17] 8% | [7]; at 1.2 µM -2% | [7]; at 3.7 µM 2% | [7]; at 11.0 µM 11% | [8]; [16] 2% | [8]; [17] 33% | [9]; [16] 6% | [9]; [17] 15% | [10]; at 1.2 µM -3% | [10]; at 3.7 µM -10% | [10]; [16] -11% | [10]; at 11.0 µM -4% | [10]; at 33.0 µM 21% | [10]; [17] 10% | [11]; at 1.2 µM 1% | [11]; at 3.7 µM -1% | [11]; at 11.0 µM -2% | [11]; at 33.0 µM 60% | [12]; at 1.2 µM -1% | [12]; at 3.7 µM 2% | [12]; at 11.0 µM 5% | [12]; at 33.0 µM 66% | [14]; [16] -4% | [14]; [17] 56% | [15]; at 1.2 µM -1% | [15]; at 3.7 µM 4% | [15]; at 11.0 µM 21%
active: [1]; at 100.0 µM 98% | [2]; at 100.0 µM 94% | [4]; at 100.0 µM 98% | [5]; at 50.0 µM 92.7% | [5]; at 100.0 µM 97% | [6]; at 50.0 µM 91.2% | [6]; at 100.0 µM 98% | [7]; at 33.0 µM 75% | [7]; at 100.0 µM 99% | [8]; at 50.0 µM 92.1% | [9]; at 50.0 µM 95.8% | [10]; at 50.0 µM 90.9% | [10]; at 100.0 µM 95% | [11]; at 100.0 µM 98% | [12]; at 100.0 µM 96% | [14]; at 50.0 µM 96.2% | [15]; at 33.0 µM 76% | [15]; at 100.0 µM 98%
